Shown are actives, neighbours in structure and some others; about 31% of the full set was active somewhere.
CYP2C19 act – increases human CYP2C19 enzyme activity; recombinant CYP2C19, luciferin-H EGE luminescence; active compounds read high; 0 = fully inhibited enzyme, 1 = untreated enzyme; activation factor at 5 µM; 96,000 tested, under 10 active; P33261;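 active = activation factor of at least 2 at 5 µM in the primary screen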;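 also: 0 = wells with 2.5 mM tranylcypromine and 1 = vehicle-only wells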
Target sequence (P33261 whole entry, looked up): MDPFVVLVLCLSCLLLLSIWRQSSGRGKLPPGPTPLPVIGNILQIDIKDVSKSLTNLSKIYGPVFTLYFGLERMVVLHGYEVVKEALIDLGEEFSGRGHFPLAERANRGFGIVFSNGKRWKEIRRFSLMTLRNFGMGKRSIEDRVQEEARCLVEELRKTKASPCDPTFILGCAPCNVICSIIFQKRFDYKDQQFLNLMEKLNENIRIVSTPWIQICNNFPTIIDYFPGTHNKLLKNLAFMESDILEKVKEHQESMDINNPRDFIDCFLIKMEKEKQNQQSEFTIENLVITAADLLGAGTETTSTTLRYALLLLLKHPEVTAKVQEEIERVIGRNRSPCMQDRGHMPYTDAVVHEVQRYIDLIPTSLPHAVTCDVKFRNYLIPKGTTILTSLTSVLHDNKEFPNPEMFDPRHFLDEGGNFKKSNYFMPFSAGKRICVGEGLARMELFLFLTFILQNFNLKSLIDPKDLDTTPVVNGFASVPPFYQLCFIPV
CYP2C19 inh – blocks human cytochrome P450 2C19; P33261; inhibition, % at 5 µM; actives 21% (n = 96,000); AID 778; CYP2C19 Supersomes, luciferin-H EGE luminescence, 30 min;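 active = CYP2C19 inhibition above a set limit at 5 µM in the primary screen, cut at about 50% in these data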;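 also: plate controls were negative control wells for no effect and 2.5 mM tranylcypromine positive control for full effect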
CYP2C9 activ – CYP2C9 (human) activation; recombinant CYP2C9, luciferin-H conversion, luminescence; active compounds read high; factor 1 = untreated enzyme, 0 = blocked; activation factor at 5 µM; actives 1.4% (n = 96,000); AID 1024;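 active = activation factor of 2 or more for CYP2C9 at a 5 µM dose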;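 also: 0 = sulfaphenazole-blocked wells and 1 = vehicle-only wells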
CYP2C9 inh – human CYP2C9 inhibition. inhibition, % at 5 µM. CYP2C9 Supersomes, luciferin-H conversion, luminescence. AID 777. P11712. actives 20% (n = 96,000);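 active = blocking of liver enzyme CYP2C9 beyond about 50% at 5 µM, limit read from the data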
* = called active by the depositor.

`COc1ccc(-n2c(C)cc(SC)c(C(C)=O)c2=S)cc1` gave CYP2C19 act 0.6, CYP2C19 inh 38, CYP2C9 activ 1 and CYP2C9 inh -3.
For CCc1ccc(C2CC(=O)N3CN(c4ccccc4)CSC3=C2C#N)cc1 (stereo not given) the results were CYP2C19 act 0.8, CYP2C19 inh 22, CYP2C9 activ 0.5 and CYP2C9 inh 53*.
For O=C(Nc1ccc(S(=O)(=O)NCc2cccnc2)cc1)c1ccco1 the results were CYP2C19 act 1.1, CYP2C19 inh -10, CYP2C9 activ 1 and CYP2C9 inh 0.
`CS(=O)(=O)N(CC(=O)NCc1ccncc1)c1cc(Cl)cc(Cl)c1` gave CYP2C19 act 0, CYP2C19 inh 100*, CYP2C9 activ 0.1 and CYP2C9 inh 87*.
CC(C)Cn1c(N)c(C(=O)CSc2ccc3c(c2)OCCO3)c(=O)n(C)c1=O was read as CYP2C19 act 0.8, CYP2C19 inh 24, CYP2C9 activ 1 and CYP2C9 inh 1.
For CCOC(=O)c1ccccc1NC(=O)CSc1nnnn1C1CCCCC1 the results were CYP2C19 act 0.7, CYP2C19 inh 25, CYP2C9 activ 0.3 and CYP2C9 inh 72*.
For CCOC(=O)c1sc2nc(NC(=O)C3CC3)sc2c1C the results were CYP2C19 act 0.5, CYP2C19 inh 53*, CYP2C9 activ 0.7 and CYP2C9 inh 30.
For Cc1ccc(NC(=S)NC(NC(=O)c2ccccc2C)C(Cl)(Cl)Cl)c(C)c1 (stereo not given) the results were CYP2C19 act 0.8, CYP2C19 inh 15, CYP2C9 activ 0.3 and CYP2C9 inh 73*.
C=CCOC(=O)C1=C(C)NC(=O)NC1c1cn(-c2ccccc2)nc1-c1cccs1 (stereo not given) was read as CYP2C19 act 0.3, CYP2C19 inh 68*, CYP2C9 activ 0.2 and CYP2C9 inh 79*.
CSc1ncc(Cl)c(C(=O)Nc2sc3c(c2C(=O)NCc2ccco2)CCCC3)n1 was read as CYP2C19 act 0.9, CYP2C19 inh 5, CYP2C9 activ 0.7 and CYP2C9 inh 28.
`CCOc1ccc2nc(NC(=O)CN3CCC(n4nnc5cc(F)ccc54)CC3)sc2c1` gave CYP2C19 act 0.2, CYP2C19 inh 80*, CYP2C9 activ 0.1 and CYP2C9 inh 86*.
Screening O=C(CN1C(=O)C2CC=CCC2C1=O)NCC1COc2ccccc2O1 (stereo not given) returned CYP2C19 act 0.6, CYP2C19 inh 36, CYP2C9 activ 0.9 and CYP2C9 inh 15.
COc1ccccc1/C=C/C(=O)NCC(=O)N/N=C/c1cc(Br)ccc1OC was read as CYP2C19 act 0.9, CYP2C19 inh 6, CYP2C9 activ 0.5 and CYP2C9 inh 53*.
Cn1c(SCCOc2ccccc2Cl)nnc1-c1ccncc1 was read as CYP2C19 act 0, CYP2C19 inh 97*, CYP2C9 activ 0.4 and CYP2C9 inh 62*.
CCOCCCNC(=O)CCCOc1ccccc1 was read as CYP2C19 act 0.9, CYP2C19 inh 8, CYP2C9 activ 1 and CYP2C9 inh -1.
`Cn1c2ccccc2c2cc(C(=O)N3CCOCC3)sc21` gave CYP2C19 act 0.8, CYP2C19 inh 24, CYP2C9 activ 2.5* and CYP2C9 inh -148.
Screening Oc1ccc(Nc2nc(-c3ccc(O)cc3)cs2)cc1 returned CYP2C19 act 0.7, CYP2C19 inh 30, CYP2C9 activ 1.1 and CYP2C9 inh -6.
`COCCn1nnnc1C(c1cccs1)N1CCN(c2nc3ccccc3s2)CC1` (stereo not given) gave CYP2C19 act 0.2, CYP2C19 inh 82*, CYP2C9 activ 0.1 and CYP2C9 inh 89*.
Screening COC(=O)c1cc(CSc2nnc(-c3ccccc3)c(-c3ccccc3)n2)oc1C returned CYP2C19 act 0.9, CYP2C19 inh 12, CYP2C9 activ 0.5 and CYP2C9 inh 53*.
`CCCc1nnc(N2C(=O)c3cccc4cccc(c34)C2=O)s1` gave CYP2C19 act 1.1, CYP2C19 inh -8, CYP2C9 activ 3* and CYP2C9 inh -203.
CC(C)CCSc1nc(N)c(C#N)cc1C#N was read as CYP2C19 act 0.9, CYP2C19 inh 14, CYP2C9 activ 0.8 and CYP2C9 inh 24.
`Cc1ccc(Cl)cc1N1CCN(C(=O)CN2C(=O)c3cccc4cccc2c34)CC1` gave CYP2C19 act 0.8, CYP2C19 inh 22, CYP2C9 activ 2* and CYP2C9 inh -103.
For c1ccc(COc2ccc(Nc3ncnc4nc[nH]c34)cc2)cc1 the results were CYP2C19 act 0.7, CYP2C19 inh 26, CYP2C9 activ 0.7 and CYP2C9 inh 32.
COc1ccc(/C=C2\C(=O)NCC(=O)N2Cc2ccccc2)cc1 was read as CYP2C19 act 0.4, CYP2C19 inh 65*, CYP2C9 activ 0.5 and CYP2C9 inh 53*.
Screening CCOC(=O)Cc1csc(NC(=O)COc2ccccc2OC)n1 returned CYP2C19 act 0.8, CYP2C19 inh 22, CYP2C9 activ 0.7 and CYP2C9 inh 26.
`CCOC(=O)CNC(c1ccccc1)c1cc(Br)ccc1NC(=O)OCC` (stereo not given) gave CYP2C19 act 0.7, CYP2C19 inh 31, CYP2C9 activ 0.4 and CYP2C9 inh 56*.
Screening CCOc1ccc(S(=O)(=O)N(C)C)cc1-c1nc2c(C(C)(C)C)nn(C)c2c(=O)[nH]1 returned CYP2C19 act 1.1, CYP2C19 inh -6, CYP2C9 activ 0.8 and CYP2C9 inh 20.
For CCOc1cccc(NC(=O)CSc2nc(C)c3c(c2C#N)CCCC3)c1 the results were CYP2C19 act 0.9, CYP2C19 inh 14, CYP2C9 activ 0.8 and CYP2C9 inh 16.
For O=C(NCc1ccc2c(c1)OCO2)C1CCN(c2ncccn2)CC1 the results were CYP2C19 act 0.9, CYP2C19 inh 8, CYP2C9 activ 0.6 and CYP2C9 inh 41.
For CC(=O)Nc1ccc(NC(=S)Nc2ccccc2)cc1 the results were CYP2C19 act 0.6, CYP2C19 inh 36, CYP2C9 activ 1 and CYP2C9 inh 3.
O=C(N/N=C\c1cn[nH]c1-c1ccccc1)c1cccnc1 was read as CYP2C19 act 0.9, CYP2C19 inh 11, CYP2C9 activ 0.9 and CYP2C9 inh 15.
Screening CC1CCN(c2c([N+](=O)[O-])nn(-c3ccc4c(c3)OCCO4)[n+]2[O-])CC1 returned CYP2C19 act 0.8, CYP2C19 inh 19, CYP2C9 activ 0.6 and CYP2C9 inh 39.
CCOC(=O)Nc1cc(OC)c(OC)cc1Cc1nccc2cc(OC)c(OC)cc12 was read as CYP2C19 act 0.2, CYP2C19 inh 85*, CYP2C9 activ 0.4 and CYP2C9 inh 62*.
For O=C(CN1CCC(NC(=O)Nc2ccccc2-c2ccccc2)CC1)NCc1ccco1 the results were CYP2C19 act 0.5, CYP2C19 inh 46, CYP2C9 activ 0.4 and CYP2C9 inh 58*.
For CN(C)CCCNc1cn[nH]c(=O)c1Cl the results were CYP2C19 act 1, CYP2C19 inh -4, CYP2C9 activ 0.9 and CYP2C9 inh 5.
For CCn1c(CNC(=O)COC)nc2ccccc21 the results were CYP2C19 act 1, CYP2C19 inh -5, CYP2C9 activ 1.2 and CYP2C9 inh -20.

Assay outcomes: PubChem, Sanford-Burnham Center for Chemical Genomics
